Compound activity: PubChem BioAssay, Buhrlage Lab, Dana-Farber Cancer Institute and Novartis Institutes for BioMedical Research (Cambridge, Mass)
UCHL1 inh: human UCHL1 deubiquitinase inhibition; AID 1645859; 47,000 tested, 0.2% active; P09936; purified UCHL1, Ub-rhodamine cleavage fluorescence; inhibition, % at 20 µM
Target sequence (P09936 whole entry, looked up): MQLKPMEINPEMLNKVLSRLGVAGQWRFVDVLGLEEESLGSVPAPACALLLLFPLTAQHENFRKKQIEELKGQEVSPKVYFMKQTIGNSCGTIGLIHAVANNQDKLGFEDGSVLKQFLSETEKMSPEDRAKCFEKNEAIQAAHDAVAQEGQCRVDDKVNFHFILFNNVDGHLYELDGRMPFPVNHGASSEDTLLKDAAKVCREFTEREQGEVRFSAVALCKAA
USP8 inh: inhibitors of human USP8 deubiquitinase. P40818. purified USP8, Ub-rhodamine cleavage fluorescence, 30 min. inhibition, % at 20 µM. 47,000 tested, 4.2% active. AID 1645853
USP28 block: human USP28 deubiquitinase inhibition | purified USP28, Ub-rhodamine cleavage fluorescence, 30 min | inhibition, % at 25 µM | 47,000 tested, 3% active | AID 1645857
USP10 inh: blocks human USP10 ubiquitin-rhodamine cleavage. Q14694. purified USP10, Ub-rhodamine fluorescence, 60 min. inhibition, % at 20 µM. 47,000 tested, 1.1% active. AID 1645856
OTUD3 block: blocks human OTUD3 ubiquitin-rhodamine cleavage. Q5T2D3. AID 1645858. purified OTUD3, Ub-rhodamine fluorescence, 2 h. inhibition, % at 25 µM. 47,000 tested, 0.7% active
USP7 block: blocks human USP7 ubiquitin-rhodamine cleavage; 47,000 tested, 0.3% active; Q93009; inhibition, % at 20 µM; purified USP7, Ub-rhodamine cleavage fluorescence
Of the large screens only hits and unclear results are named; the others gave an inactive call. A selection: hits, their analogues and other compounds. The true share with any hit is near 6.8%. No stated cut-off is given here; in the data, active means inhibition above about 30%; inactive means the rest.

Cc1cnnn1-c1ccc(C(=O)Nc2ccc(Cl)cc2)cc1	USP28 block 50
Cc1ccc(CNC(=O)c2nn(C)c3c2CCc2sccc2-3)cc1	USP28 block 35.9
COc1cccc(CNC(=O)CN2C(=O)c3ccccc3C2c2cn(C)c3ccccc23)c1 (centres undefined)	none
COc1cccc(NC(=O)c2cc(-c3ccccc3)n[nH]2)c1	none
Cc1ccc(C)c(CSc2ncnc3nc[nH]c23)c1	USP28 block 40
COc1ccc2c(c1OC)C(=O)N1c3ccccc3N=C(c3ccccc3)CC21 (centres undefined)	none
CC(C)(C)c1nn(-c2ccccc2)c2[nH]c(=O)c(CNC3CC3)cc12	USP8 inh 82
O=C1COc2ccc(C(=O)COC(=O)CCc3nc4ccccc4s3)cc2N1	USP28 block 32
CCCOc1cccc(C(=O)Oc2ccc(-n3cnnn3)cc2)c1	none
COc1ccc(Cl)cc1NC(=O)CSc1ncnc2nc[nH]c12	USP8 inh 74.0, USP28 block 43.4, USP10 inh 46.8
CC1=C(c2ccc(C(C)C)cc2)S(=O)(=O)N(CC(=O)Nc2ccccc2C)C1=O	USP28 block 39
NC(=O)c1ccccc1NCc1cc(=O)n2cc(Cl)ccc2n1	none
Cc1cc(C)c(NC(=O)CCC(=O)N2CCSc3ccccc32)c(C)c1	none
CC1=CC2N(c3ccccc31)C(C(=O)C(C)(C)C)C(C(=O)c1ccc3c(c1)OCO3)C21C(=O)Nc2ccccc21 (centres undefined)	USP8 inh 68.3
Cc1nnc(-c2ccc3ccn(CC(=O)NC4CCCC4)c3c2)o1	none
O=C(c1csc(S(=O)(=O)Nc2cccnc2)c1)N1CCCCCC1	none
O=C(NCCc1ccccc1)c1ccc2c(=O)n(CCC3=CCCCC3)c(=O)[nH]c2c1	none
O=C1CC(C(=O)Nc2cccc(F)c2)n2nc(SCc3ccccc3)nc2N1 (centres undefined)	none
O=C(Nc1cc2c3c(c1)CC(=O)N3CCC2)c1ccc(F)cc1	USP8 inh 32.6
O=C(Nc1ccc(Cn2cncn2)cc1)c1ccc2c(c1)OCO2	USP28 block 45
CCn1cc(S(=O)(=O)NCc2ccccc2)c2cccnc21	USP8 inh 35.2
O=C(CCn1c(=O)c2sccc2n(Cc2ccc([N+](=O)[O-])cc2)c1=O)NCc1ccccc1	USP8 inh 61, USP10 inh 39, OTUD3 block 44
CC(C)=CCC[C@](C)(O)[C@H]1CC[C@]2(C)[C@@H]1CC[C@@H]1[C@@]3(C)CC[C@H](O)C(C)(C)[C@@H]3CC[C@]12C	none
CCN1C(=O)c2ccccc2Sc2ccc(C(=O)NCc3ccc(C)cc3)cc21	USP28 block 38
O=C(CCSc1nnnn1-c1ccccc1)Nc1cc(C(F)(F)F)ccc1Cl	USP7 block 35
O=C(NCCc1nc2ccccc2n1Cc1ccccc1F)c1ccc(Cl)cc1	USP10 inh 30.4
Cc1ccc2c(c1)[nH]c1c(N3CCc4ccccc4C3)ncnc12	USP8 inh 34.9
Cc1ccc(C(=O)NCCC(c2ccccc2)c2ccccc2)o1	USP28 block 31
COC(=O)c1ccc(C(C(=O)NC(C)(C)C)N(Cc2ccccc2Cl)C(=O)c2cccc(-n3cnnn3)c2)cc1 (centres undefined)	none
Cc1cc(C)cc(NC2c3ncccc3C(=O)N2Cc2ccco2)c1 (centres undefined)	none
O=C1CCSc2ccccc2N1Cc1ccc([N+](=O)[O-])cc1	none
CS(=O)(=O)c1ccccc1C(=O)NCCC(c1ccccc1)c1ccccc1	none
COc1cc(N2CC[C@H]3O[C@@H](C(=O)N4CCOCC4)CC[C@H]32)ncn1	none
COc1ccc(Cn2cccc(-c3nc(C4CC4)no3)c2=O)cc1F	USP28 block 30.8
c1ccc2c(c1)N=C(c1ccc3c(c1)OCO3)CCN2	USP8 inh 78.5
CC(C)(C)c1nn(-c2ccccc2)c2[nH]c(=O)c(CNCc3cccnc3)cc12	none
CN(C)c1ccc(/C=N/NC(=O)c2ccc(Cl)cc2)cc1	USP8 inh 51
O=c1cc(-c2ccc(O)c(O)c2)oc2cc(O[C@@H]3O[C@H](CO)[C@@H](O)[C@H](O)[C@H]3O)cc(O)c12	UCHL1 inh 31, USP28 block 90, USP10 inh 52, OTUD3 block 97, USP7 block 36
CCS(=O)(=O)N1CCCc2cc(C(=O)Nc3ccccc3OC)ccc21	none
O=C1COc2ccc(C(=O)COC(=O)c3ccccc3O)cc2N1	none
CC1CCCN(S(=O)(=O)c2ccc(-n3cnc(C(=O)NC4CC4)c3)nc2)C1 (centres undefined)	none
CCN1CCN(C(=O)c2cc3occc3c(Nc3ccc(OC)cc3)n2)CC1	none
CCC(=O)N1CCc2cc(C(=O)Nc3ccccc3OC)ccc21	USP28 block 43
CC(C)(C)c1nn(-c2ccccc2)c2[nH]c(=O)c(CNCc3ccc4c(c3)OCO4)cc12	USP8 inh 80
Cc1ccc2nc(CN(C)c3ccccc3)cc(=O)n2c1	USP8 inh 74.2
O=C(c1ccccc1)N1CCCC1c1cccc(Cc2ccccc2)n1 (centres undefined)	none
CCOc1cc(CNc2ccc(N3CCOCC3)c(C(=O)O)c2)ccc1OC	none
Cc1cc(-c2cnc(N3CCSCC3)nc2-c2ccoc2)on1	USP28 block 41
O=C(Nc1ccc(F)cc1)c1ccc(N2CCCCS2(=O)=O)cc1Cl	none
CCc1cccc(NC(=O)c2nc3ccccc3n(C)c2=O)c1	USP28 block 48
Cc1ccc(C2c3c(C)nn(-c4ccccc4)c3Oc3ncn4nc(-c5ccccc5O)nc4c32)cc1 (centres undefined)	USP8 inh 40.6
C1Cc2nc(C3CC3)nc(N3CCOCC3)c2C1	none
Cc1ccc2c(Nc3cccc(C#N)c3)c(C(=O)N3CCOCC3)cnc2n1	none (no result: USP28 block)
Cc1ccc(NC(=O)Cn2cncc(-c3nc(-c4ccccc4)cs3)c2=O)cc1F	USP8 inh 41, USP10 inh 33
CCc1ccc(NC(=O)c2cnc(N3CCN(C)CC3)nc2C)cc1	none
Cc1cc(NC(=O)CSc2nc3c(cnn3-c3ccc(F)cc3)c(=O)[nH]2)no1	none
Cc1c(C(=O)N2CCOCC2C)nnn1-c1cccc2c1CCN(C1CCOCC1)C2 (centres undefined)	none
CCOc1ccc(CN2CCC(O)(Cn3ccc4ccncc43)CC2)cc1OC	none
